From PubChem BioAssay
TROY NFkB inh: blocks TROY-dependent signaling in reporter cells; Q293 LMP1-TROYcd NF-kB luciferase reporter, 4 h; inhibition, % at 10 µM; actives 0.98% (n = 360,000);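 active = compounds whose plate-normalised and pattern-corrected inhibition of the luciferase reporter signal at the single screening dose is 50% or more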
EBV LMP1 NFkB: Epstein-Barr LMP1 NF-kappaB reporter inhibition. inhibition, % at 12.5 µM. actives 0.69% (n = 350,000). LMP1-induced NF-kappaB luciferase reporter cells, luminescence; in the data active = inhibition above about 41%;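 also: 0% = neutral control wells and 100% = reference inhibitor control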
HSP90 inh: HSP90 refolding inhibition in rabbit reticulocyte lysate. luciferase refolding luminescence, 3 h. inhibition, % at 5.6 µM. actives 0.91% (n = 290,000). AID 1789;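 active = inhibition above the screen-wide mean plus 3 SD, computed separately per campaign, cut at about 16% in these data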;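 also: 0% = DMSO wells and 100% = 60 µM geldanamycin wells; inhibitors lower the luminescence because luciferase stays unfolded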
TWEAK-Fn14 inh: TWEAK-Fn14 signaling inhibition; TWEAK-stimulated Fn14 reporter cells, luciferase luminescence, 8 h; inhibition, % at 10 µM; actives 2% (n = 360,000); AID 1159606; in the data active = inhibition above about 50%
LGR2 antag: inhibitors of bursicon-induced Drosophila LGR2 receptor cAMP signaling; AID 720647; inhibition, % at 9.99 µM; HEK293 LGR2, CRE-luciferase, bursicon-stimulated, 4 h; actives 0.35% (n = 380,000);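 active = drop in luminescence signal, shown as inhibition above about 50% in the replicate tests, limit read from the data, passing the limit was not always enough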;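 also: agonist challenge used bursicon conditioned medium at about half maximal strength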
aDG glyco up: increases alpha dystroglycan glycosylation; AID 624168; Pro5-aDG cells, alpha-DG glycosylation AlphaScreen (IIH6); 0% Pro5, 100% B10-LARGE cell signal; actives 0.22% (n = 360,000); activation, % at 10 µM;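 active = activation of at least 8% versus controls, or a plate z-score of at least 8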;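 also: Pro5 are CHO cells carrying HIG-tagged alpha-DG that lacks glycosylation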
* marks the source's active call; other numbers are inactive results; / = no result shown. Only some compounds are listed: those with a hit (about 2.6% of all), similar ones and a draw of the others.

SMILES	TROY NFkB inh	EBV LMP1 NFkB	HSP90 inh	TWEAK-Fn14 inh	LGR2 antag	aDG glyco up
O=c1c2ccccc2ncn1Cc1nc2ccccc2s1	-47	-8	1	-33	/	0
Cc1ccc(C)c(NC(=O)c2ccccc2NS(=O)(=O)c2cc([N+](=O)[O-])ccc2C)c1	55*	31	3	58*	30	0
O=S(=O)(Nc1ccc(C(O)(C(F)(F)F)C(F)(F)F)cc1)c1ccc(Cl)c2nonc12	10	/	/	76*	/	0
CCn1c(SCC(=O)Nc2nc3ccc(C)cc3s2)nc2c(c1=O)SC(C)C2 (stereo not drawn)	19	34	1	93*	/	3
Cc1nc(=S)c2c([nH]1)-c1ccccc1CC21CCCCC1	-5	20	-1	75*	2	0
COc1ccc(C/C(C)=N/NC(=S)Nc2ccc(C(C)C)cc2)cc1	-16	4	-1	-30	-17	0
Cc1cc(C)n2nc(CC(=O)NC3CCCCCC3)nc2n1	6	64*	-1	5	3	0
COc1cccc(C=Nc2ccc3c(c2)OCCO3)c1O	68*	-8	12	80*	/	0
CCOC(=O)c1cnc(SC2CCc3ccccc3C2=O)nc1N (stereo not drawn)	49	7	16*	50	/	0
C[C@H](CO)N1C[C@H](C)[C@H](CN(C)S(C)(=O)=O)OCCCC[C@H](C)Oc2ccc(NC(=O)Cc3ccccc3)cc2C1=O	/	/	/	/	-2	/
CO[C@@H]1CN(C)C(=O)c2ccc(NC(=O)c3ccccc3F)cc2OC[C@H](C)N(CC2CCOCC2)C[C@H]1C	/	/	/	/	11	/
Cc1ccc(OCC(=O)N/N=C\c2ccc(-c3cccc(C(=O)O)c3)o2)c(C)c1	-70	-6	4	-21	-14	0
Cc1cc(/C=C2/NC(=O)N(c3ccccc3)C2=O)c(C)n1C(C)C	48	2	5	60*	-24	0
CCn1ncc([N+](=O)[O-])c1C(=O)n1nc(C)cc1C	-82	-4	-2	23	-30	0
Cc1cc(C(=O)N/N=C/c2c(C)nn(-c3ccccc3)c2C)n[nH]1	-30	-7	7	-15	-12	0
O=C(Nc1cccc(Cl)c1)Nc1ccccc1C(=O)O	-8	-3	11	-10	-78	0
CC(C)C(=O)N1CCN(c2ccc(NC(=O)COc3ccccc3[N+](=O)[O-])cc2)CC1	49	12	-1	75*	63*	0
CN(C)CC(=O)N1[C@H](CO)[C@H](c2ccccc2-c2cccc(C(=O)N(C)C)c2)[C@@H]1C#N	/	/	/	/	3	/
COc1ccccc1CNc1nc(Nc2cccc(-c3cnco3)c2)c2sccc2n1	75*	/	/	98*	5	0
C/C=C/Cn1c(N2CCCCCC2)nc2c1c(=O)[nH]c(=O)n2C	-4	0	0	1	5	0
O=C(Nc1ccc2c(c1)OCCO2)C1CCCN1C(=O)Nc1ccc(F)cc1 (stereo not drawn)	32	-1	1	59*	4	0
CCC(=O)N1C[C@H]2[C@@H](c3ccccc31)[C@H](CO)N2C(=O)Nc1ccccc1F	/	/	/	/	10	/
CCS(=O)(=O)N1CC(=O)N2[C@H](C1)[C@@H](c1ccc(C#CCC(C)C)cc1)[C@@H]2CO	/	/	/	/	9	/
C[C@@H]1CN([C@H](C)CO)C(=O)Cc2cc(NC(=O)Nc3ccccc3)ccc2O[C@H]1CN(C)Cc1ccncc1	/	/	/	/	5	/
COc1ccc(Cl)cc1NC(=O)c1cnc2n(c1=O)CCS2	48	-24	/	53*	13	0
CCCNC(=O)N1CC2(C1)CN(C(=O)CC1CC1)[C@@H](CO)c1[nH]c3cc(OC)ccc3c12	/	/	/	/	-5	/
C[C@@H]1CN([C@H](C)CO)C(=O)CCCn2nncc2CO[C@@H]1CN(C)C(=O)Nc1cccc(Oc2ccccn2)c1	/	/	/	/	-19	/
CCCC(=O)N1CC2(C1)CN(Cc1nccs1)[C@@H](CO)c1[nH]c3cc(OC)ccc3c12	/	/	/	/	-18	/
Oc1ccccc1N1CCN(c2ncnc3scc(-c4ccccc4)c23)CC1	41	5	0	56*	27	0
